Source: PubChem BioAssay
A selection: hits, their analogues and other compounds. The true share with any hit is near 1.7%.
FGF22 binding – binders of human FGF22 protein, primary screen, FGF22 synaptogenesis inhibitor project, biophysical, thermal shift, single point; recombinant FGF22 thermal shift, SYPRO orange fluorescence; percent of sucrose octasulfate shift, DMSO zero; actives 1.5% (n = 340,000); Fibroblast growth factor 22 (Homo sapiens), Q9HCT0; activity (Tm shift, normalised), % at 9.99 µM;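 active means mean Tm shift, scaled 0 neutral to 100 positive control, at about 1.3% or above, every replicate too, limit read from the data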
Target sequence (Q9HCT0 whole entry, looked up): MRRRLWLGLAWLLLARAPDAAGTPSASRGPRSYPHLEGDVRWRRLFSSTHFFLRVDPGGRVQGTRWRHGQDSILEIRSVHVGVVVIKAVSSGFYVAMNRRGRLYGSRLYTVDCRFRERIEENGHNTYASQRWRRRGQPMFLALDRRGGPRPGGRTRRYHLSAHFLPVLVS
CFTR F508del cor – F508del CFTR correction, initial screen, CFBE line, single point | CFBE cells, YFP halide quenching; stimulated with forskolin plus potentiator P3; % fluorescence drop versus neutral controls | activity (quench increase), % at 7.58 µM | actives 0.36% (n = 350,000) | AID 720511, 2013;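 active means mean added fluorescence quench of at least 8% versus neutral control, with both replicates also reaching 8%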;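 further: cells transiently co-express mutant CFTR-F508del with the halide-sensitive YFP; corrector assay measuring rescue of mutant channel to the surface after 24 h compound exposure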
Vif inh – HIV Vif self-association inhibitors, primary screen, imaging, HEK293T, single point; AID 602346, 2012; actives 0.35% (n = 340,000); inhibition, % at 7.49 µM; HEK293T cells, Vif self-association by quenched fluorescence, 24 h; in the data active means inhibition above about 50%, passing the limit was not always enough
Of the large screens only hits and unclear results are named; the others gave an inactive call.

COC(=O)c1ccccc1S(=O)(=O)N1CCn2cccc2C1C (configuration not stated)	FGF22 binding 43.0
COC(=O)c1ccc(CO/N=C/c2ccc(OC)cc2)o1	FGF22 binding 43.8
COc1ccc(CCN2C(=O)c3cccnc3C2=O)cc1OC	Vif inh 55.9 (no result: FGF22 binding, CFTR F508del cor)
CCN(C(=O)COC(=O)c1cc(-c2ccccc2)nc2c1c(C)nn2-c1ccc(C)cc1)C1CCS(=O)(=O)C1 (configuration not stated)	CFTR F508del cor 8.2 (no result: Vif inh)
C[C@@H]1CN([C@@H](C)CO)C(=O)c2cccc(NS(=O)(=O)c3ccccc3)c2O[C@H]1CN(C)C(=O)Nc1ccccc1	none (no result: Vif inh)
Cc1cc(C)cc(NC(=O)CCCSc2nc3ccccc3[nH]2)c1	none (no result: FGF22 binding, CFTR F508del cor)
Cc1csc(NC(=O)c2cc(-c3ccncc3)nc3ccccc23)n1	FGF22 binding 43.8
C[C@@H]1CN([C@H](C)CO)C(=O)c2cc(C#CC(C)(C)O)cnc2O[C@H]1CN(C)Cc1ccccn1	none (no result: Vif inh)
Clc1ccc(Cn2cnc3ccccc32)cc1	FGF22 binding 43.1
CCCCN1C(=O)CC(SC2CC(=O)N(CCCC)C2=O)C1=O (configuration not stated)	FGF22 binding 43
O=C(C[C@H]1CC[C@H]2[C@@H](COC[C@@H](O)CN2S(=O)(=O)c2ccc(F)cc2)O1)NCc1ccc(Cl)c(Cl)c1	none (no result: Vif inh)
CCC(=O)N(C)C[C@@H]1Oc2cc(C#CC3CCCCC3)ccc2S(=O)(=O)N([C@H](C)CO)C[C@@H]1C	none (no result: Vif inh)
Cc1ccc(C2(C)NC(=O)N(CC(=O)Nc3nc(-c4ccccn4)cs3)C2=O)cc1 (configuration not stated)	CFTR F508del cor 10.0
CCOc1ccc(N=C2NC(=O)S/C2=C\c2ccc(N(C)C)cc2)cc1	Vif inh 148 (no result: FGF22 binding, CFTR F508del cor)
Cc1sc2nc3c(SC(C)C(=O)O)cc(C(=O)c4ccccc4O)cn3c(=O)c2c1C (configuration not stated)	none (no result: FGF22 binding, CFTR F508del cor)
CCCN1CC=C2C(C#N)=C(N)C(C#N)(C#N)C(c3cccc(OC)c3OC)C2C1 (configuration not stated)	none (no result: FGF22 binding, CFTR F508del cor)
Cc1cc(C(=O)N/N=C/c2ccc(C)o2)c2ccccc2n1	none (no result: FGF22 binding, CFTR F508del cor)
CCCNC(=O)N(C)C[C@H]1Oc2cc(C#CCN(C)C)ccc2S(=O)(=O)N([C@@H](C)CO)C[C@@H]1C	none (no result: Vif inh)
C[C@]1(C(=O)NC2CC2)c2ccccc2C(=O)N(Cc2cc(C(F)(F)F)cc(C(F)(F)F)c2)[C@H]1c1ccc(CO)cc1	none (no result: FGF22 binding, Vif inh)
O=C(C[C@@H]1C[C@H]2c3cc(NC(=O)Cc4ccncc4)ccc3O[C@H]2[C@H](CO)O1)NCCN1CCCCC1	none (no result: Vif inh)
CC(=O)OCC(=O)Nc1ccc([N+](=O)[O-])cc1Cl	none (no result: Vif inh)
C[C@H](CO)N1C[C@H](C)[C@H](CN(C)S(C)(=O)=O)Oc2cc(-c3ccc(F)cc3)ccc2S1(=O)=O	none (no result: Vif inh)
O=C(N[C@@H]1CC[C@H](CCNS(=O)(=O)c2ccc(F)cc2)O[C@@H]1CO)c1cccc(F)c1	none (no result: Vif inh)
c1ccc(Cn2c(NCc3ccncc3)nc3ccccc32)cc1	none
COc1ccc(NC(=O)Nc2cccc3c2O[C@H](CN(C)C(=O)NC(C)C)[C@H](C)CN([C@H](C)CO)C3=O)cc1	none (no result: Vif inh)
COC(=O)C1CCN(C(=O)c2ccc(SC)cc2OC)CC1	none (no result: FGF22 binding, CFTR F508del cor)
Cc1cc(-c2cc(C(=O)O)c3ccccc3n2)c(C)s1	FGF22 binding 43.5
CC(NC(=O)CSc1n[nH]c(=O)[nH]c1=O)C1CC2CCC1C2 (configuration not stated)	none
O=[N+]([O-])c1cc2c(cc1CN1CCN(c3ccccc3F)CC1)OCO2	none
CCOC(=O)c1c(C)[nH]c(C(=O)OCC(=O)Nc2cc(C)ccc2OC)c1C	none (no result: FGF22 binding, CFTR F508del cor)
COC(=O)C[C@@H]1CC[C@@H]2[C@H](COc3ccc(NC(=O)c4cc(C)on4)cc3C(=O)N2C)O1	CFTR F508del cor 14 (no result: Vif inh)
N#C/C(=C\c1ccccn1)c1nc2ccccc2s1	CFTR F508del cor 40.9 (no result: Vif inh)
CCSc1nc(N)nc2c1ncn2C1OC(CO)C(O)C1O (configuration not stated)	none
O=C(Nc1ccc(F)cc1)N1CCCCN2[C@H](C1)[C@H](c1ccc(-c3ccccc3F)cc1)[C@@H]2CO	none (no result: Vif inh)
Cc1cccc(C)c1OCC(=O)Nc1nnc(C2CCCO2)s1 (configuration not stated)	none (no result: FGF22 binding, CFTR F508del cor)
CCC(=O)NC[C@H]1[C@H](c2ccccc2)[C@@H](CO)N1C(=O)C1CCC1	none (no result: Vif inh)
CN(C)C(=S)SCC(=O)Nc1ccc(Cl)cc1Cl	FGF22 binding 1.4 (no result: CFTR F508del cor)
O=c1sc2ccccc2n1Cc1ccccc1	none (no result: CFTR F508del cor)
COc1cccc(C(=O)Nc2ccc3c(c2)C(=O)N(C)C[C@@H](OC)[C@H](C)CN(C(=O)C2CCCC2)[C@@H](C)CO3)c1	none (no result: Vif inh)
CCOC(=O)C1=C(C)N(C)C(=S)NC1c1ccc(Cl)cc1 (configuration not stated)	none (no result: CFTR F508del cor)
O=C(N[C@@H]1CC[C@H](CCNC(=O)C2CCOCC2)O[C@H]1CO)c1ccncc1	none (no result: Vif inh)
Cc1noc(C)c1NC(=O)Nc1cccc2c1O[C@@H](CN(C)C(=O)Nc1ccc(C(F)(F)F)cc1)[C@H](C)CN([C@@H](C)CO)C2=O	none (no result: Vif inh)
NC(=S)NN=C1CCSCC1	FGF22 binding 43
Cn1c(=O)c2c(ncn2Cc2ccc(Cl)cc2)n(C)c1=O	FGF22 binding 43.6
Clc1nc(Nc2ccc(N3CCOCC3)cc2)c2ccccc2n1	FGF22 binding 43.4
CCOc1cc(/C=N/Nc2nc(N3CCCCC3)nc(N3CCCCC3)n2)ccc1OC(=O)c1ccco1	FGF22 binding 43
COc1ccc(NC(=S)Nc2ccc(OC(F)F)cc2)cn1	FGF22 binding 43
CNC(=O)C[C@@H]1CC[C@H]2[C@@H](COc3ccc(NC(=O)c4cscn4)cc3C(=O)N2C)O1	none (no result: Vif inh)
COc1cc(C(=O)NCC(=O)N/N=C/c2ccccn2)cc(OC)c1OC	none
COc1ccccc1S(=O)(=O)N1CC[C@@H]2[C@H]1c1cc(-c3ccccc3)ccc1N(C)[C@H]2CO	none (no result: Vif inh)
CN(C)S(=O)(=O)N1CCCN(S(=O)(=O)N(C)C)CC1	Vif inh 66 (no result: FGF22 binding, CFTR F508del cor)
O=C(C[C@H]1CC[C@@H]2[C@H](COC[C@@H](O)CN2S(=O)(=O)c2cccc(Cl)c2)O1)Nc1ccc(-c2ccccc2)cc1	FGF22 binding 1.3 (no result: Vif inh)
O=C(CN1CCOCC1)Nc1ccc(OC(F)(F)F)cc1	none
O=C(C[C@H]1CC[C@@H]2[C@H](COC[C@@H](O)CN2S(=O)(=O)c2ccccc2)O1)Nc1ccc(-c2ccccc2)cc1	CFTR F508del cor 8.3 (no result: Vif inh)
O=C(CCN=C1NS(=O)(=O)c2ccccc21)OCC(=O)c1ccccc1	none
CCCCCCn1cc(C(=O)OCC)c(=O)c2cc(F)c(F)cc21	none
COCCCNC(=O)CN(CCc1ccccc1)S(=O)(=O)c1ccccc1	none
CO[C@@H]1CC[C@H]2CCN(C)C(=O)[C@H](C)[C@H](OC)CN(C)C(=O)c3cc(C#N)ccc3OC[C@H]1O2	none (no result: Vif inh)
COc1cc(/C=N/N2C(=O)CSC2=S)ccc1O	none (no result: FGF22 binding, CFTR F508del cor)
CC(C)NC(=O)NC(=O)COC(=O)c1ccc(S(=O)(=O)Nc2ccccc2)cc1	CFTR F508del cor 22.8
Cc1ccc(S(=O)(=O)N2CCN(CC(=O)N/N=C\c3ccc(Cl)c([N+](=O)[O-])c3)CC2)cc1	none (no result: FGF22 binding, CFTR F508del cor)
O=C(Cc1cccs1)N1CCN(S(=O)(=O)c2ccc(Br)cc2)CC1	none
CCn1cc(CN2CCN(Cc3ccsc3)C(CCO)C2)cn1 (configuration not stated)	FGF22 binding 43.9
